This is an account of results in article PMC4336329 (PLoS ONE, 2015).

Out of some 310,000 compounds screened, about 14,000 (4.5%) showed an effect of 50% or more. Effects have a minus sign here. For the sample, strong results were picked, then their nearest neighbours and some compounds at random.
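Further: peak tail current of the secondary pulse compared with the same well before compound.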

The target of this test is human ether-à-go-go-related gene (hERG) potassium channel (human, UniProt Q12809). As to the kind of experiment: primary screen, population patch clamp on CHO cells stably expressing hERG; higher = less effect of the substance.
Sequence of human ether-à-go-go-related gene (hERG) potassium channel (Q12809 whole entry, looked up): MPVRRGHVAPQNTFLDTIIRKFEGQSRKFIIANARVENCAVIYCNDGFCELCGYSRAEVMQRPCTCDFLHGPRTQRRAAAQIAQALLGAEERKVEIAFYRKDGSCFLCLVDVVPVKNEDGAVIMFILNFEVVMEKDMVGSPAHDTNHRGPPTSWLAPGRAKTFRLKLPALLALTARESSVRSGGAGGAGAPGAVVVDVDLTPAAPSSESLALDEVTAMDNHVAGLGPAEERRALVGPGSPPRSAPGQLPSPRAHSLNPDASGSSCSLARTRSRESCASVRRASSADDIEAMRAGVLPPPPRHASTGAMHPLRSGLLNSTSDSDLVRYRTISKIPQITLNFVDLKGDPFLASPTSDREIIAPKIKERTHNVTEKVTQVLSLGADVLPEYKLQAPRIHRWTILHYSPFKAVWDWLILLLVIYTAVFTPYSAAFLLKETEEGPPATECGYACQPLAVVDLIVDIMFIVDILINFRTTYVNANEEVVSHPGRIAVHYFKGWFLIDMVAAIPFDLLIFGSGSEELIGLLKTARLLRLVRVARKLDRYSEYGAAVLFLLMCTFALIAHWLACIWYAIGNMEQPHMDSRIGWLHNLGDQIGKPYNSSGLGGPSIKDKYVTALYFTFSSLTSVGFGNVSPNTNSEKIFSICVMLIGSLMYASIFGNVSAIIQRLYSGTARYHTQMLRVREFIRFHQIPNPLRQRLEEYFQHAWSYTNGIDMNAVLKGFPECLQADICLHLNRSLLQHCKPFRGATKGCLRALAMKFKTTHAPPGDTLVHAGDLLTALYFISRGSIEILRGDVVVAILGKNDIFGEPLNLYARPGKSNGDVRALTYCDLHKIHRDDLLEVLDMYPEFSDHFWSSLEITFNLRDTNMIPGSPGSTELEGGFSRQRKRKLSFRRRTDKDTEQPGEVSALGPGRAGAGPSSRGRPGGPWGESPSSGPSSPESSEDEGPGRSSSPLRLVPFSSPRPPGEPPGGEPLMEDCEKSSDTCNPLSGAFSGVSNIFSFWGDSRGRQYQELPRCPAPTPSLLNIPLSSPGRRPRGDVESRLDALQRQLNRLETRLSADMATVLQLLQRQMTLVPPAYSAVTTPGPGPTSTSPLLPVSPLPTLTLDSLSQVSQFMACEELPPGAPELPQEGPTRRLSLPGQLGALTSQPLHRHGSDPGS
`CN(CCOc1ccccc1)C(=O)c1cc([N+](=O)[O-])cc([N+](=O)[O-])c1`: the “hERG current change (%, negative = inhibition) at 10uM” value was -56.9%.
Under `CCCCn1c(CCNC(=O)c2cccs2)nc2ccccc21` stands -33.2%; under `COc1cc(CNC2CCCC2)cc(Br)c1OCC(=O)Nc1ccccc1C`, -1.01%; under `Cl.N=c1sccn1CC(=O)Nc1cc(Cl)ccc1[N+](=O)[O-]`, 2.64%.
Under `CC1(C(=O)CSc2nc3ccccc3[nH]2)CCC(=O)O1` (stereo not drawn) stands -70.8%; under `N#Cc1ccsc1NC(=O)CN1CCCCC1`, -5.6%; under `O=S(=O)(c1ccc(Br)cc1)N1CCCN(Cc2cccc(F)c2)CC1`, -17.9%.
Next, `COc1cccc(NC(=O)c2cc3c(=O)n4ccccc4nc3n(CC(C)C)c2=N)c1`: -82%.
For the compound `Cc1ccc(OCCSc2nnc(-c3cccs3)n2C)cc1`, the “hERG current change (%, negative = inhibition) at 10uM” value is recorded as -37%.
Under `CCS(=O)(=O)NCC(c1cccnc1)N1CCN(c2ccc(F)cc2)CC1` (stereo not drawn) stands -7.91%; under `CCn1c(NCc2ccco2)nc2c1c(=O)n(C)c(=O)n2C`, -10.7%; under `COc1cccc(CC2(CO)CCCN(Cc3cn[nH]c3-c3ccc(F)cc3)C2)c1` (stereo not drawn), 6.58%.
On to `Nc1c(C(=O)c2ccccc2)sc2nsc(SCCN3CCCC3)c12`, for which the “hERG current change (%, negative = inhibition) at 10uM” value was -38.2%.
Next, `O=C(NC1CCCC1)C1CCCN(S(=O)(=O)c2cnc[nH]2)C1` (stereo not drawn): 15.3%; `COc1ccc(C(CNC(=O)c2[nH]c(C)c(C(C)=O)c2C)N2CCOCC2)cc1` (stereo not drawn): -4.61%; `O=C1NC(=O)C2(CCC(C(=O)O)C2)N1` (stereo not drawn): 19.3%.
Next, `CC(=O)N/C(=C\c1ccc(C)o1)C(=O)NCc1ccccc1`: 21.8%; `COC(=O)CC1C(=O)NCCN1C(=O)c1c(F)cccc1F` (stereo not drawn): 14.5%; `Cc1ccc(S(=O)(=O)N2CCN(CC(=O)N/N=C\c3ccc(Cl)c([N+](=O)[O-])c3)CC2)cc1`: -30.8%.
Under `CCOc1cc(N2CCOCC2)c(OCC)cc1NC(=O)CN1C(=O)C2CC=CCC2C1=O` (stereo not drawn) stands -8.84%; under `CCn1c(-c2cccnc2)n[nH]c1=S`, 0.542%.
Turning to `CCOC(=O)c1cc(C)sc1NC(=O)CN1CCN(C(=O)c2ccco2)CC1`, the “hERG current change (%, negative = inhibition) at 10uM” value is given as -72.8%.
Take `COc1cccc(CN2CCCC(C(=O)N3CCCCC3)C2)c1OC.O=C(O)C(=O)O` (stereo not drawn): the “hERG current change (%, negative = inhibition) at 10uM” value is given as -26.3%.
Next, `Cc1cccc(NS(=O)(=O)c2cccc3cccnc23)n1`: 4.27%; `COc1cccc(CC2(CO)CCCN(Cc3cn[nH]c3C3CCCCC3)C2)c1` (stereo not drawn): -45.1%.
With `CCCc1nc(SCC(=O)N2c3ccccc3CC2C)c2c(C)c(C)sc2n1` (stereo not drawn), the “hERG current change (%, negative = inhibition) at 10uM” value is listed as 14.1%.
Consider `Cc1sc2ncnc(N3CCC(C(=O)N(C)CC(=O)Nc4ccccc4Br)CC3)c2c1C`, for which the “hERG current change (%, negative = inhibition) at 10uM” value is given as -65.8%.
On to `O=S(=O)(c1ccc(OCC(O)CN2CCC(Cc3ccccc3)CC2)cc1)N1CCOCC1` (stereo not drawn), for which the “hERG current change (%, negative = inhibition) at 10uM” value is recorded as -44.4%.
With `C=CCOc1ccc(/C=C/C(C)=N\O)cc1`, the “hERG current change (%, negative = inhibition) at 10uM” value is recorded as 4.84%.
Regarding `COc1ccc(NC(=O)C2CCN(C(=O)[C@@H]3Cc4ccccc4CN3)CC2)cc1`, the “hERG current change (%, negative = inhibition) at 10uM” value is recorded as -38.2%.
Next, `O=C(COC(=O)c1ccncc1)Nc1cc(Cl)ccc1Cl`: 6.07%; `O=C(c1cc2cc(F)ccc2[nH]1)N1CCN(c2ccc(F)cc2)CC1`: -4.93%.
Next, `COc1ccc(-n2c3c(cc(C(=O)NNc4ccccc4C)c2=O)C(=O)CC(C)(C)C3)cc1`: 17.7%.
Next, `CN(C)C(=O)c1ccc(NC(=O)c2ccccc2Sc2ccccc2C#N)cc1`: 1.57%; `COc1ccccc1CCNC(=O)CN1C(=O)c2ccccc2S1(=O)=O`: 2.11%; `Cc1cnc(C(=O)N2CCCC(N3CCN(c4ccccc4C)CC3)C2)cn1` (stereo not drawn): 1.27%.
Turning to `Cc1ccc(C)n1NC(=O)c1cccs1`, the “hERG current change (%, negative = inhibition) at 10uM” value is recorded as 9.98%.
Under `O=C(c1cc(-c2ccc(Cl)cc2)n(-c2cc(Cl)ccc2Cl)n1)N1CCOCC1` stands -68.9%; under `CCOC(=O)CNC(=O)CN1CCC(c2nc3ccccc3[nH]2)CC1`, 13.7%; under `CCC1CSC(Nc2ccc(C(=O)/C=C/c3cccc(C)c3)cc2)=N1` (stereo not drawn), 14.4%.
As for `Cc1ccn2c(NCc3ccc4c(c3)OCO4)c(-c3ccc(O)cc3)nc2c1`, the “hERG current change (%, negative = inhibition) at 10uM” value is -11.6%.
Under `O=C1CSC(c2cccs2)N1c1ccccc1` (stereo not drawn) stands 15%; under `CC(C)(C)c1ccc(C(=O)Nc2ccc(O)c3c(=O)cc(-c4cccc(Cl)c4)oc23)cc1`, 17.7%; under `O=[N+]([O-])c1ccc(-c2ccc(/C=N/c3c(-c4ccco4)nc4ccccn34)o2)cc1`, 8.33%.
Next, `CCN1CCN(c2ccc([N+](=O)[O-])c(Sc3nc4ccccc4[nH]3)c2)CC1`: -60.4%; `Cc1ccccc1-n1c(-c2ccc([N+](=O)[O-])cc2)nc2ccccc2c1=O`: -0.532%.
Under `Cl.N=c1sccn1CC(=O)Nc1cccc(S(N)(=O)=O)c1` stands 12.5%.
Turning to `COc1ccc(N/C(C)=C2/C(=O)C(=O)N(CCO)C2c2ccc([N+](=O)[O-])cc2)cc1` (stereo not drawn), the “hERG current change (%, negative = inhibition) at 10uM” value is -67.3%.
On to `COC(=O)c1ccc2c(=O)n(CCN3CCOCC3)c(SCC(=O)Nc3ccccc3Cl)nc2c1`, for which the “hERG current change (%, negative = inhibition) at 10uM” value came to -33.4%.
Take `CC1=C(C(=O)N2CCCC(CCC(=O)NCc3ccc(F)c(F)c3)C2)OCCO1` (stereo not drawn): the “hERG current change (%, negative = inhibition) at 10uM” value came out at 3.36%.
Next, `O=C(c1cccn2c(=O)c3cc(Cl)ccc3nc12)N1CCOCC1`: -52.9%; `CCC(CC)C(=O)Nc1ccncc1`: 23.9%; `CCCNC(=O)Cn1c(=O)oc2cc(S(=O)(=O)N3CCCC3)ccc21`: 11.9%.
Next, `COc1ccc(-n2c(NCCN(C)C)nc3sc4c(c3c2=O)CCCCC4)cc1`: -72.7%; `Cc1ccn2c(=O)c(NC(=O)c3ccc(Br)o3)c(C)nc2c1`: 8.18%.
Next, `CCOC(=O)c1cnc(-n2nc(C)cc2C)nc1NCCc1ccccc1`: -51.6%.
For `CCOc1ccc(S(=O)(=O)NCCC(=O)OC(C)C(=O)N2CCc3ccccc32)cc1` (stereo not drawn), the “hERG current change (%, negative = inhibition) at 10uM” value is reported as -22.6%.
Consider `CCC(=O)N1N=C(c2ccc(NS(=O)(=O)CC)cc2)CC1c1ccc(C)cc1` (stereo not drawn), for which the “hERG current change (%, negative = inhibition) at 10uM” value is -14.1%.
Under `O=C(c1cccs1)N1CCCC(c2nc3c(nnn3Cc3c(Cl)cccc3Cl)c(=O)[nH]2)C1` (stereo not drawn) stands -46.9%; under `CCN1CCN(C(c2ccc(OC)cc2)C(O)C(=O)c2c[nH]c3ccccc23)CC1` (stereo not drawn), -69%.
`CCCCC1(c2ccc(F)cc2)NC(=O)N(CC(=O)N2CCN(C(=O)c3ccco3)CC2)C1=O` (stereo not drawn): the “hERG current change (%, negative = inhibition) at 10uM” value was -52.6%.
On to `O=C(CSc1nc(CCC2CCCC2)nc2ccccc12)NCc1ccc2c(c1)OCO2`, for which the “hERG current change (%, negative = inhibition) at 10uM” value is 15%.
Under `Cc1ccc(S(=O)(=O)NCc2n[nH]c(=S)n2C)cc1` stands 21%; under `Cc1ccccc1CNC(=O)Cn1cnc(S(=O)(=O)N2CCCC2)c1`, 6.06%.
Next, `CCOCCCNCC(O)c1ccccc1.O=C(O)C(=O)O` (stereo not drawn): 3.55%; `CCOc1cc(/C=C2\NC(=S)N(C)C2=O)ccc1OCc1ccc(C(=O)O)cc1`: 14.6%; `CC1CCc2c(sc3ncnc(N4CCOCC4)c23)C1` (stereo not drawn): -16.6%.
Under `COc1ccc(C(=O)NCCNc2nc3ccc(C)cc3cc2C#N)cc1` stands 4.99%; under `COCCC(=O)N1CCC(Oc2ccc(C(=O)NCc3ccon3)cc2)CC1`, 3.38%.
Take `Nc1c(N2CCN(c3ccccc3)CC2)c2ccccc2oc1=O`: the “hERG current change (%, negative = inhibition) at 10uM” value is given as -50.1%.
Under `N#Cc1cnn2c(C(F)(F)F)c3c(nc12)CCCC3` stands -5.18%; under `CC(NC(=O)N(Cc1ccccc1)Cc1ccc2c(c1)OCO2)(C(F)(F)F)C(F)(F)F`, 7.8%; under `CCCCNC(=S)N(C)/N=C/c1ccc(OCc2ccc(C(=O)OC)cc2)c(OC)c1`, 11.8%.
Under `Cc1ccc(O)c(Nc2nc(-c3ccccc3)nc3ccccc23)c1` stands 14.9%; under `O=c1[nH]c(=O)n(CCC2=CCCCC2)c(O)c1C=NCCN1CCNCC1`, -11.7%; under `CCc1ccc(NC(=O)CSc2nc3ccccc3c(=O)n2CCN2CCOCC2)cc1`, -67.6%.
Under `COc1ccc(S(=O)(=O)CCC(=O)N(C)c2ccc(OC)cc2OC)cc1` stands -12.8%; under `CN(C)S(=O)(=O)Oc1ccsc1C(=O)Nc1ccc(Cl)cc1`, -33.7%; under `COCC(C)N1CCC(Oc2ccc(C(=O)N3CCCC3)cc2)CC1` (stereo not drawn), 5.11%.
On to `Cc1ccc(Nc2nc(-c3ccc(O)cc3O)cs2)nc1`, for which the “hERG current change (%, negative = inhibition) at 10uM” value is recorded as 11.1%.
Next, `Cc1cccc(-c2cc3nc(C)c(C)c(NCCCn4ccnc4)n3n2)c1`: -68.9%; `COCCCC1CCN(Cc2cn[nH]c2-c2cc(OC)c(OC)c(OC)c2)CC1`: -61.8%.
Under `COC(=O)C1=C(C)NC2=C(C(=O)CC(C)(C)C2)C1c1cnn(C)c1C` (stereo not drawn) stands 15.6%; under `COc1ccc(N2CC(C(=O)N3CCN(Cc4ccc5c(c4)OCO5)CC3)CC2=O)cc1` (stereo not drawn), -19%.
